Assay outcomes: PubChem, University of Pittsburgh Molecular Library Screening Center
HIV RNase H inh-1: blocks HIV-1 RNase H cleavage of RNA/DNA duplex. P04585. RT-RNase H RNA/DNA duplex cleavage, fluorescence. inhibition, % at 10 µM. actives 1.9% (n = 65,000). AID 565; in the data active = inhibition above about 50%
HIV RNase H inh-2: confirmation of HIV-1 reverse transcriptase RNase H inhibitors; actives 39% (n = 1,000); Recombinant RT RNase H, fluorescent RNA/DNA duplex cleavage; inhibition, % at 10 µM; shares compounds with HIV RNase H inh-1; in the data active = inhibition above about 48%; inconclusive = no clear call, values can overlap the other calls
* = called active by the depositor; u = inconclusive. This is one part of a sample in which hits are shown more often than they occur.

SMILES	HIV RNase H inh-1	others
Cc1ccc(C)c(NC(=O)CSc2nnc(-c3ccccc3)n2N)c1	0.3
O=C(c1nc(-c2ccccc2)n(-c2ccccc2)n1)N1CCCCCC1	-5.4
CC1CCN(Cc2nc3c(c(=O)n(C)c(=O)n3C)n2CCN2CCOCC2)CC1	-4.8
O=C(O)c1ccccc1C(=O)Nc1ccccn1	-5.3
N=c1cc(C2(O)CCCCC2)n2c(nc3ccccc32)s1	-13.0
CSCSC1=C(C#N)C(c2ccc(Cl)cc2)C(C(C)=O)=C(C)N1 (configuration not stated)	60.8*	HIV RNase H inh-2=17.7
CCOC(=O)c1c(NC(=O)c2noc3c2CCCC3)sc2c1CCCC2	-2.9
C=CCN(CC=C)c1nc2ccccc2nc1C(C#N)C(=O)OC(C)C (configuration not stated)	-12.8
O=C1c2sc3nc4c(c(=O)n3c2C(=O)N1c1ccccc1)CCC4	11.9
COC(=O)c1ccccc1OC(=O)c1ccc(Br)o1	-32.2
O=c1[nH]c2cc3c(cc2cc1C(c1nnnn1C1CCCC1)N1CCSCC1)OCCO3 (configuration not stated)	60.6*	HIV RNase H inh-2=31.9
NC(=O)C1(N2CCCCC2)CCN(S(=O)(=O)c2cc(Cl)ccc2Cl)CC1	-4.9
O=C(c1ccco1)N1CCC(c2nc(-c3ccc(F)cc3)no2)CC1	-7.0
O=C(CCn1c(=O)oc2ccccc21)Nc1nccs1	-12.6
COc1ccccc1-c1nnc(SCC(=O)N2CCOCC2)o1	-3.7
O=C(Nc1ccccc1)N1CCC(c2nc(-c3ccc(S(=O)(=O)N4CCOCC4)cc3)no2)CC1	-10.1
COc1ccc(-n2c(N)c(Br)c(=O)[nH]c2=O)cc1	-3.4
Cc1ccc(N2C(=O)c3sc4nnc(C)c(=O)n4c3C2=O)cc1	-0.2
Cc1cc2c(cc(C(=O)NCc3cccnc3)n2Cc2ccc(Cl)cc2)o1	-0.2
O=C(COCc1nc2ccccc2c(=O)[nH]1)NC1CCCC1	-10.7
COc1cc(OC)c(C2C(C#N)=C(N)OC3=C2C(=O)CC(C)(C)C3)cc1OC (configuration not stated)	-3.7
CCCc1nnc(NC(=O)CCC(=O)Nc2ccc(F)cc2)s1	3.0
Cc1cc(C)n2c(=S)[nH]nc2n1	74.4*	HIV RNase H inh-2=66.8*
CC(Cc1ccc(O)c(O)c1)C(C)Cc1ccc(O)c(O)c1 (configuration not stated)	99.3*	HIV RNase H inh-2=58.7*
O=C(CN1CCOCC1)NCC12CC3CC(CC(C3)C1)C2	-18.1
SMILES	HIV RNase H inh-1	others
CCOC(=O)c1c(C)[nH]c(C)c1C(=O)CSc1nnc(-c2ccco2)n1Cc1ccccc1	-8.6
COC(=O)c1[nH]c2ccccc2c1NC(=O)CNC1CCCCC1	-0.6
CCOc1ccc(S(=O)(=O)Nc2cccc(Cl)c2)cc1	-55.3
CCOC(=O)c1c(NC(=O)CSc2nnc(CNc3ccc(F)cc3)o2)sc(C(C)=O)c1C	21.4
CCOc1ccc(OCC)c(NC(=O)C2CCCN(c3nc(C)cc(C)n3)C2)c1 (configuration not stated)	3.9
COc1ccc(-c2cc(C(=O)Nc3cc(OC)c(OC)c(OC)c3)no2)cc1OC	80.0*	HIV RNase H inh-2=24.7
Cn1c(=O)n(CC(=O)NC2CCCCC2)c(=O)c2ccccc21	-7.8
N#Cc1nc(-c2ccc(OCc3ccccc3)cc2)oc1NCc1cccnc1	-12.7
CCOC(=O)N1CCN(CCC(=O)Nc2ccc(C)cc2)CC1	-0.9
Cc1cccc2cc(C(c3nnnn3C3CCCC3)N3CCOCC3)c(=O)[nH]c12 (configuration not stated)	-0.2
COc1cc(C2CC(=O)N3CN(Cc4ccco4)CSC3=C2C#N)ccc1OCc1ccccc1 (configuration not stated)	10.7
CN=C(Nc1cc(C)nn1CCC#N)c1ccc(F)cc1	0.3
CCn1c(COc2ccccc2)nnc1SCC(=O)NC1CCCCC1	62.7*	HIV RNase H inh-2=25.6
COc1ccc(OC)c(S(=O)(=O)NCc2ccccc2)c1	15.6
COCCN1Cc2cccc(C(=O)Nc3cccc(OC)c3)c2C1=O	-9.1
Cc1ccc(C2C(C#N)=C(N)Oc3nc(-c4ccccc4)[nH]c32)o1 (configuration not stated)	-7.5
COc1ccc(CCn2c(=N)c(C#N)cc3c(=O)n4ccccc4nc32)cc1	54.7*	HIV RNase H inh-2=53.4
COc1cccc(-c2ccc(-c3noc(-c4ccccc4F)n3)c(OC)n2)c1	3.3
O=C(Nc1ccccc1)N1CCCC(c2nc(-c3cccs3)no2)C1 (configuration not stated)	8.4
CCOC(=O)C1=C(C)NC(=O)NC1c1ccc2c(c1)OCCO2 (configuration not stated)	-17.2
COc1ccc(CCn2c(=N)c(C(=O)N3CCN(C)CC3)cc3c(=O)n4ccccc4nc32)cc1	-4.5
CCOC(=O)CSc1nc2cc(C)cc(C)c2cc1C#N	10.2
C=CCn1c2ccccc2c2nnc(SCN3C(=O)c4ccccc4C3=O)nc21	-22.4
Cc1ccc(SCc2[nH]nc3c2C(c2ccc(C)o2)C(C#N)=C(N)O3)cc1 (configuration not stated)	-7.1
C=CCOC(=O)C1=C(C)OC(N)=C(C#N)C1c1ccccc1F (configuration not stated)	4.3
SMILES	HIV RNase H inh-1	others
O=C1C(Cl)=C(N2CCOCC2)C(=O)N1CCc1ccccc1	-12.7
CCCC(=O)Nc1cnc(NC(=O)c2cccc(F)c2)cc1C	-3.7
COC(=O)Cn1c(=O)c2c(nc3n2CC(C)CN3c2ccc(C)c(C)c2)n(C)c1=O (configuration not stated)	-5.8
COc1ccc(C(CC(=O)NCCCN2CCOCC2)NS(=O)(=O)c2ccc(C)cc2)cc1 (configuration not stated)	-8.3
c1coc(-c2nnc3sc(C4CCCCC4)nn23)c1	75.1*	HIV RNase H inh-2=u
O=C1C=C(NCCN2CCOCC2)CC(c2ccccc2)C1 (configuration not stated)	0.5
Cc1ccccc1NC(=O)CCC(=O)OCCCC(F)(F)C(F)(F)F	-9.1
CCn1cc(C(=O)NC2CCc3ccccc32)c(=O)c2ccc(C)nc21 (configuration not stated)	9.0
CCOC(=O)N1CCN(C(=O)c2ccc(N3CCCC3=O)cc2)CC1	-19.8
Cc1cc(NC(=O)CSc2nnc(-c3ccncc3)n2N)ccc1Br	52.2*	HIV RNase H inh-2=5.2
CCn1c2ccccc2c2nnc(SCC(=O)Nc3ncccn3)nc21	-4.7
CCOC(=O)c1nn(-c2ccccc2)c(C#N)c1NC(=O)c1nn(CC)cc1Br	-3.3
CCN(CC)S(=O)(=O)c1ccc2c(c1)nc(SCc1nc3ccsc3c(=O)[nH]1)n2CC	35.9
O=C1c2sc3nc4ccccc4n3c2C(=O)N1c1ccccc1Cl	85.2*	HIV RNase H inh-2=72.2*
Cc1nc(SCC(=O)N2CCN(c3ccccc3)CC2)c2c(=O)n(C)c(=O)n(C)c2n1	-4.6
COc1ccc2ccccc2c1C1CC(=O)N2CN(C3CCCCC3)CSC2=C1C#N (configuration not stated)	81.5*	HIV RNase H inh-2=60.3*
N#CC1=C2SCN(Cc3ccccc3)CN2C(=O)CC1c1ccc2c(c1)OCO2 (configuration not stated)	-24.5
CC1CCCC(NC(=O)c2ccc(CNc3c(N4CCCC4)c(=O)c3=O)cc2)C1C (configuration not stated)	4.5
CCc1nnc(NC(=O)C2CCCN2S(=O)(=O)c2ccc(C)cc2)s1 (configuration not stated)	-11.3
O=C(COc1ccc(Br)cc1)Nc1ccc(-c2nnc(-c3ccco3)o2)cc1	66.6*	HIV RNase H inh-2=72.3*
COc1ccc(N2CCn3c2nc2c3c(=O)n(CCCc3ccccc3)c(=O)n2C)c(OC)c1	-9.7
Cc1cccc(NC(=O)CSc2nnc(-c3ccncc3)n2C)c1	-4.1
O=C(CCSCCC(=O)NCc1ccco1)NCc1ccco1	76.8*	HIV RNase H inh-2=46.7*
N[C@@H](C(=O)N[C@@H]1C(=O)N2C(C(=O)O)=C(Cl)CS[C@H]12)c1ccccc1	59.3*	HIV RNase H inh-2=32.8
Cc1cc(N2C(=O)C3C4C=CC(C4)C3C2=O)ccc1Br (configuration not stated)	-3.7
CCOC(=O)c1ccc(NC(=O)c2nn(CC)cc2Br)cc1	-2.2
